The list is not random: actives were taken first. Their share in the collection is about 32%.
CYP2C9 activ – human CYP2C9 activators, primary screen, biochemical, luminescence; recombinant CYP2C9, luciferin-H conversion; active compounds read high; factor 1 = untreated enzyme, 0 = blocked; activation factor at 5 µM; 96,000 tested, 1.4% active; AID 1024, 2008;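 active = activation factor of 2 or more for CYP2C9 at a 5 µM dose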;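 note: 0 = sulfaphenazole-blocked wells and 1 = vehicle-only wells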
CYP2C19 inhib – blockers of cytochrome P450 2C19 activity – biochemical, luminescence, ADME assay, primary screen | P33261 | inhibition, % at 5 µM | AID 778, 2007 | CYP2C19 Supersomes, luciferin-H EGE luminescence, 30 min | 96,000 tested, 21% active;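 active = CYP2C19 inhibition above a set limit at 5 µM in the primary screen, cut at about 50% in these data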;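 note: plate controls were negative control wells for no effect and 2.5 mM tranylcypromine positive control for full effect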
Target sequence (P33261 whole entry, looked up): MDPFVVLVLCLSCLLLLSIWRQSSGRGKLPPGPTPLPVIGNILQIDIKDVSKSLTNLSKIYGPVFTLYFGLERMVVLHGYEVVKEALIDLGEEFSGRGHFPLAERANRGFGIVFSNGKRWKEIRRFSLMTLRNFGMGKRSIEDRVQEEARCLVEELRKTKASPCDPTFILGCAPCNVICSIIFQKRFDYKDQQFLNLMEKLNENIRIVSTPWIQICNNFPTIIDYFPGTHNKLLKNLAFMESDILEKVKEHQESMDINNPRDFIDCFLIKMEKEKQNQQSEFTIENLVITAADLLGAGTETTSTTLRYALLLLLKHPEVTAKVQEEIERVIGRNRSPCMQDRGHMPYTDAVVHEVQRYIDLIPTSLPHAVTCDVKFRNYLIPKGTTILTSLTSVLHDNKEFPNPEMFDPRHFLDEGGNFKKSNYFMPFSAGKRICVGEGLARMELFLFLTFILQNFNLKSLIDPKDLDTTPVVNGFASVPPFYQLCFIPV
CYP2C9 inhib – blockers of cytochrome P450 2C9 activity – biochemical, luminescence, ADME assay, primary screen; P11712; CYP2C9 Supersomes, luciferin-H conversion; inhibition, % at 5 µM; 96,000 tested, 20% active; AID 777, 2007;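 active = blocking of liver enzyme CYP2C9 beyond about 50% at 5 µM, limit read from the data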
CYP2C19 act – human CYP2C19 activators, primary screen, biochemical, luminescence; recombinant CYP2C19, luciferin-H EGE luminescence; active compounds read high; 0 = fully inhibited enzyme, 1 = untreated enzyme; activation factor at 5 µM; 96,000 tested, under 10 active;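 active = activation factor of at least 2 at 5 µM in the primary screen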;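 note: 0 = wells with 2.5 mM tranylcypromine and 1 = vehicle-only wells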
PostGolgi yeast – phenotypic screen on post-Golgi transport, primary screen; post-Golgi transport phenotypic cell assay; inhibition, % at 10 µM; 98,000 tested, 0.9% active; AID 739, 2007;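 note: yeast cells grown in 1536-well plates; yeast grown about 18 h at 30C before absorbance read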
PostGolgi ctrl – growth inhibition of yeast control strain, primary screen, counter-screen for post-Golgi transport modulator project; efflux-deficient yeast background strain, growth absorbance A615, 16 h; inhibition, % at 10 µM; 98,000 tested, 5% active; AID 738, 2007
* marks the source's active call; other numbers are inactive results. Cut-off read from the data, not from the text of the source, unless noted: active = inhibition above about 30%; inactive = the rest.

O=C(Nc1nccs1)C(=O)c1c[nH]c2ccccc12 was read as CYP2C9 activ 0.8, CYP2C19 inhib 63.0*, CYP2C9 inhib 18.5, CYP2C19 act 0.4, PostGolgi yeast -0.6 and PostGolgi ctrl 10.6.
CCCCNC(=O)c1onc(CSc2ccc(Cl)cc2)c1C(=O)O was read as CYP2C9 activ 0.1, CYP2C19 inhib 15.9, CYP2C9 inhib 86.5*, CYP2C19 act 0.8, PostGolgi yeast -5.3 and PostGolgi ctrl 6.2.
`CCOC(=O)CSc1nnc(CNC(=O)c2ccc(OC)cc2)n1Cc1ccccc1` gave CYP2C9 activ 0.9, CYP2C19 inhib 30.7, CYP2C9 inhib 9.1, CYP2C19 act 0.7, PostGolgi yeast 0.0 and PostGolgi ctrl 3.4.
Cc1ccn2c(/C=N/OCc3cccc(F)c3)c(-c3ccc(Cl)cc3)nc2c1 was read as CYP2C9 activ 0.6, CYP2C19 inhib 5.6, CYP2C9 inhib 35.6, CYP2C19 act 0.9, PostGolgi yeast 13.7 and PostGolgi ctrl -5.8.
Cc1cc(N2CC(=O)N(CCc3ccccc3)C(=O)C2)n2ncnc2n1 was read as CYP2C9 activ 1, CYP2C19 inhib -7.3, CYP2C9 inhib 1.6, CYP2C19 act 1.1, PostGolgi yeast 1.1 and PostGolgi ctrl 11.3.
COc1ccc(-n2nnnc2-c2cccc(OC)c2)cc1 was read as CYP2C9 activ 0.2, CYP2C19 inhib 99.1*, CYP2C9 inhib 84.6*, CYP2C19 act 0, PostGolgi yeast 2.1 and PostGolgi ctrl 6.4.
Cc1[nH]nc(-c2ccc(OCc3cnn(-c4ccccc4)c3)cc2O)c1Oc1ccccc1F was read as CYP2C9 activ 0.8, CYP2C19 inhib -1.8, CYP2C9 inhib 16.0, CYP2C19 act 1, PostGolgi yeast 1.1 and PostGolgi ctrl 41.6*.
`COCCNC(=O)c1c(NC(=O)c2nc(SC)ncc2Cl)sc2c1CCCC2` gave CYP2C9 activ 1, CYP2C19 inhib -6.5, CYP2C9 inhib -1.2, CYP2C19 act 1.1, PostGolgi yeast -1.2 and PostGolgi ctrl 5.1.
`CC1CN(Cc2ccccc2Cl)CC(C)O1` (stereo not drawn) gave CYP2C9 activ 1, CYP2C19 inhib 19.0, CYP2C9 inhib -3.9, CYP2C19 act 0.8, PostGolgi yeast 16.8 and PostGolgi ctrl -0.8.
`CCOc1ccc(-c2nnn(CC(=O)Nc3cccc(OC)c3)n2)cc1OCC` gave CYP2C9 activ 0.8, CYP2C19 inhib 45.9, CYP2C9 inhib 19.6, CYP2C19 act 0.5, PostGolgi yeast -6.5 and PostGolgi ctrl 4.3.
Screening CCN(CC)CCOC(=O)c1cccc(Cl)c1 returned CYP2C9 activ 0.9, CYP2C19 inhib 13.5, CYP2C9 inhib 9.0, CYP2C19 act 0.9, PostGolgi yeast -1.9 and PostGolgi ctrl 10.6.
Screening COC(=O)c1nc2n(n1)C(c1cccc(Cl)c1)C1=C(CC(C)(C)CC1=O)N2 (stereo not drawn) returned CYP2C9 activ 0.9, CYP2C19 inhib 1.2, CYP2C9 inhib 12.8, CYP2C19 act 1, PostGolgi yeast -1.4 and PostGolgi ctrl 6.7.
For CCCCOc1c(Cl)cc(CNC(C)(C)CO)cc1OCC the results were CYP2C9 activ 1, CYP2C19 inhib 12.3, CYP2C9 inhib -4.6, CYP2C19 act 0.9, PostGolgi yeast 2.7 and PostGolgi ctrl 1.9.
For O=S(=O)(c1ccc(S(=O)(=O)N2CCCC2)cc1)N1CCCCCC1 the results were CYP2C9 activ 0.9, CYP2C19 inhib 18.9, CYP2C9 inhib 8.4, CYP2C19 act 0.8, PostGolgi yeast -0.1 and PostGolgi ctrl -2.1.
For CCNc1[nH]c(=O)n(C)c(=O)c1N=O the results were CYP2C9 activ 1.1, CYP2C19 inhib -15.7, CYP2C9 inhib -8.1, CYP2C19 act 1.2, PostGolgi yeast 0.6 and PostGolgi ctrl 2.6.
`Cc1ccc(S(=O)(=O)c2c(COC(=O)c3ccccc3Cl)c(-c3ccccc3)nn2C)cc1` gave CYP2C9 activ 0.3, CYP2C19 inhib 50.2*, CYP2C9 inhib 70.1*, CYP2C19 act 0.5, PostGolgi yeast -1.6 and PostGolgi ctrl 11.8.
COc1ccc(OC)c(C(O)c2coc3ccc(O)c(CN4CCOCC4)c23)c1 (stereo not drawn) was read as CYP2C9 activ 0.5, CYP2C19 inhib 58.5*, CYP2C9 inhib 53.5*, CYP2C19 act 0.4, PostGolgi yeast -3.2 and PostGolgi ctrl 0.6.
For O=C(Cn1c(=O)oc2cc(S(=O)(=O)N3CCCC3)ccc21)NCc1ccc(F)cc1 the results were CYP2C9 activ 0.1, CYP2C19 inhib 5.4, CYP2C9 inhib 85.1*, CYP2C19 act 0.9, PostGolgi yeast -1.3 and PostGolgi ctrl 15.7.
`Nc1cc(CN2C(=O)c3ccccc3C2=O)cc(Cl)c1O` gave CYP2C9 activ 3.5*, CYP2C19 inhib 13.8, CYP2C9 inhib -254.3, CYP2C19 act 0.9, PostGolgi yeast 5.7 and PostGolgi ctrl 3.9.
Screening C=CCn1c(SCC(=O)Nc2ccccc2C)nnc1-c1ccncc1 returned CYP2C9 activ 0.8, CYP2C19 inhib 74.4*, CYP2C9 inhib 23.1, CYP2C19 act 0.3, PostGolgi yeast -7.1 and PostGolgi ctrl 0.9.
Screening COc1ccc(S(=O)(=O)Nc2cc(C(C)C)c(O)cc2C)cc1 returned CYP2C9 activ 1.2, CYP2C19 inhib 87.8*, CYP2C9 inhib -22.3, CYP2C19 act 0.1, PostGolgi yeast -7.8 and PostGolgi ctrl 2.6.
COc1ccccc1NC(=O)CSc1nnc(CNC(=O)c2ccco2)o1 was read as CYP2C9 activ 1.1, CYP2C19 inhib -10.7, CYP2C9 inhib -12.1, CYP2C19 act 1.1, PostGolgi yeast 2.2 and PostGolgi ctrl 1.1.
For O=C(NCCCN=C1NS(=O)(=O)c2ccccc21)c1ccc(S(=O)(=O)N2CCOCC2)cc1 the results were CYP2C9 activ 0.8, CYP2C19 inhib -9.1, CYP2C9 inhib 18.6, CYP2C19 act 1.1, PostGolgi yeast 0.7 and PostGolgi ctrl 6.3.
Cc1ccc(-n2c(=O)[nH]cc(C(=O)Nc3ccc4c(c3)OCO4)c2=O)cc1C was read as CYP2C9 activ 1.4, CYP2C19 inhib -16.1, CYP2C9 inhib -37.7 and CYP2C19 act 1.2.
For CCc1ccccc1N1C(=O)c2cccc3c(N4CCOCC4)c([N+](=O)[O-])cc(c23)C1=O the results were CYP2C9 activ 0.6, CYP2C19 inhib 28.5, CYP2C9 inhib 37.2, CYP2C19 act 0.7, PostGolgi yeast -5.8 and PostGolgi ctrl 10.8.
Screening CCC(C)(C)n1nnnc1C(c1cc2ccc(C)cc2[nH]c1=O)N(Cc1cccnc1)Cc1ccco1 (stereo not drawn) returned CYP2C9 activ 0.1, CYP2C19 inhib 99.0*, CYP2C9 inhib 88.9*, CYP2C19 act 0, PostGolgi yeast -3.2 and PostGolgi ctrl 23.9.

High-throughput results: PubChem BioAssay, several laboratories
